# Reference: the supplement of paper PMC6555819
# Assays:
# Experiment in all cases: PBM binding z-score (relative to random genomic background probes); higher = stronger binding; sequences stand for … in GC…GCGATTGACAGCGTAGAATGAAGG
# [1] = test system: PPARg:RXRa DBDmut IVT, anti-RXR (DBD mutation: RXRa K156A/R161A, NR concentration 270 nM, RXRa partner concentration 90 nM)
# Procedure, shortened: (§1)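 Custom Agilent 4×180K protein-binding microarrays carried double-stranded probes, each with a 34-nt variable region. These regions held direct-repeat seeds, single-nucleotide variants, half-site ablations and random human genomic background sequences. Ligand-free nuclear receptor dimers were incubated on the arrays for 1 h, antibodies against each partner (one per run) detected binding, and scanned fluorescence was regression-normalized. Binding z-scores take the random background probes as reference.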
# [2] = test system: PPARg:RXRa IVT, anti-PPARg (NR concentration 270 nM, RXRa partner concentration 90 nM)
# Procedure, shortened: as §1
# [3] = test system: PPARg DBDmut:RXRa IVT, anti-PPARg (DBD mutation: PPARg1 K132A/R137A, NR concentration 270 nM, RXRa partner concentration 90 nM)
# Procedure, shortened: as §1
# [4] = test system: PPARg DBDmut IVT, anti-PPARg (DBD mutation: PPARg1 K132A/R137A, NR concentration 270 nM)
# Procedure, shortened: as §1
# [5] = test system: PPARg homodimer (NR concentration 180 nM)
# Procedure, shortened: as §1
# [6] = test system: PXR:RXRa (NR concentration 270 nM, RXRa partner concentration 90 nM)
# Procedure, shortened: as §1
# [7] = test system: PXR homodimer (NR concentration 270 nM)
# Procedure, shortened: as §1
# [8] = test system: RARa:RXR (NR concentration 270 nM, RXRa partner concentration 90 nM)
# Procedure, shortened: as §1
# [9] = test system: RARa homodimer (NR concentration 270 nM)
# Procedure, shortened: as §1
# [10] = test system: RARb:RXRa (NR concentration 270 nM, RXRa partner concentration 90 nM)
# Procedure, shortened: as §1
# [11] = test system: RARb homodimer (NR concentration 270 nM)
# Procedure, shortened: as §1
# [12] = test system: RARg:RXRa (NR concentration 270 nM, RXRa partner concentration 90 nM)
# Procedure, shortened: as §1
# [13] = test system: RARg homodimer (NR concentration 270 nM)
# Procedure, shortened: as §1
# [14] = test system: RXRa DBDmut IVT, anti-RXR (DBD mutation: RXRa K156A/R161A, NR concentration 90 nM)
# Procedure, shortened: as §1
# [15] = test system: RXRa homodimer (NR concentration 180 nM)
# Procedure, shortened: as §1
# [16] = test system: THRa:RXRa (NR concentration 90 nM, RXRa partner concentration 90 nM)
# Procedure, shortened: as §1
# [17] = test system: THRa homodimer (NR concentration 90 nM)
# Procedure, shortened: as §1
# [18] = test system: VDR:RXRa (NR concentration 270 nM, RXRa partner concentration 90 nM)
# Procedure, shortened: as §1
# [19] = test system: VDR homodimer (NR concentration 270 nM)
# Procedure, shortened: as §1
Sequence,PBM binding z-score [1],PBM binding z-score [2],PBM binding z-score [3],PBM binding z-score [4],PBM binding z-score [5],PBM binding z-score [6],PBM binding z-score [7],PBM binding z-score [8],PBM binding z-score [9],PBM binding z-score [10],PBM binding z-score [11],PBM binding z-score [12],PBM binding z-score [13],PBM binding z-score [14],PBM binding z-score [15],PBM binding z-score [16],PBM binding z-score [17],PBM binding z-score [18],PBM binding z-score [19]
CGTACGAGGGCATGAGTTGATAGCAAATGCCGAT,1.2,1.22,-0.964,-0.327,0.331,0.557,0.0171,0.533,-0.662,2.01,0.825,1.38,1.57,2.36,1.03,1.37,-0.172,1.36,1.67
GGAACGAGGGCATTTGAGTTGATAGCATGGCGAT,2.97,2.01,-0.643,-0.444,0.183,4,2.08,0.869,-0.446,1.96,0.691,1.17,1.29,3.42,0.881,3.57,-0.202,4.22,3.57
ACTCGGAGGACAAAGGTCAGAGTTACGCCAGTGA,0.7,3.34,0.234,-0.025,4.3,4.14,0.365,5.54,1.61,4.38,4.32,5.86,4.91,1.63,4.97,3.59,0.845,3.42,0.984
CGAACTAGGTCAGAACAAGACAGTGAAGGATGAT,7.36,7.43,2.55,1.93,1.19,0.244,0.276,0.614,0.172,2.85,1.79,2.37,3.15,0.577,1.31,1.32,0.101,0.215,0.237
TCTTGTAGATCAAGAGAGGTTAAGAAAGTGCGCT,0.899,0.319,-0.033,-0.382,-0.0736,2.95,0.139,1.6,-0.753,0.635,0.846,0.415,0.178,0.14,1.21,2.27,-0.932,1.77,0.194
GTCCCAAGGTGAATAGGTCGTTGATGAGTAGGCG,1.17,2.18,-0.477,-0.0374,1.53,0.817,0.264,2,0.909,2.12,2.13,2.88,1.42,-0.179,1.67,2.06,0.76,0.855,0.582
TCTTGTAGAGCAACAGGAGGTTAAGAAAGATCGA,1.98,1.27,0.588,0.0668,-0.265,0.413,-0.46,0.506,-0.541,0.184,0.136,0.269,0.0354,0.0247,0.479,0.705,-0.732,0.0425,-0.241
GCTGCTAGGTCAACTGATCGTCAGCTAAAGCTCG,4.99,4.1,0.249,-0.779,0.899,1.23,-0.904,2.14,-0.582,4.19,3.16,4.5,5.79,1.38,2.8,2.73,0.546,1.13,-0.532
CGAACGCGGGCATGAGTTGATAGCAAATGCCGAT,-0.0191,-0.364,-0.145,-0.957,-0.435,-0.69,-0.265,-0.878,-0.807,-0.0245,-0.346,-0.206,0.05,0.305,-0.124,-0.413,-0.72,-0.376,0.0939
GCTTGTAGATAAAGGTTAAGAAAGACTAAGCTAA,-0.151,0.466,0.79,-0.0657,0.422,0.774,-0.193,1.62,0.598,1.66,0.948,1.29,1,-0.0132,1.86,1,-0.76,0.626,-0.0184
GATACAGGGTCATGGCCAGAGTACGCGTATTGAT,3.28,4.13,0.893,-0.182,1.88,4.2,-0.295,5.43,0.00513,4.31,3.44,5.62,5.09,2.44,6.72,3.78,0.968,4.83,2.77
TATACCGGGTCAAAGGCCAGAGTACGAATGTCGA,2.58,5.47,0.885,1.2,2.12,3.61,0.647,4.89,0.935,3.88,3.15,4.74,4.08,1.38,5.91,3.36,0.712,3.9,1.98
CCAGACAGGTGAAAGGTAACCCAGTCTGGTACGC,1.94,3.53,-0.215,-0.209,0.618,0.694,-0.254,1.53,0.316,1.27,0.747,1.35,0.881,-0.455,1.83,0.935,-0.0283,0.645,-0.223
CCTTACGGGTCACTCCAGGGTATAGCATCGGAGT,2.07,3.17,-0.61,-0.915,2.12,3.89,0.022,3.65,-0.123,3.54,2.55,4.23,4.17,0.964,4.2,4.35,-0.222,3.25,0.88
TATACAGGGTCAAAGGCCAGTGTACGAATGTCGA,1.89,5.07,2.16,0.623,2.38,4.13,0.622,5.66,0.468,4.57,3.45,5.7,5.08,2.97,7.04,3.57,0.905,4.84,2.75
ACTAACGGGTCAACGAGGTTATAGCACGCGTATA,1.94,3.19,1.38,1.31,2.63,4.96,2.39,5.01,0.559,3.91,3.41,5.03,4.5,1.94,5.17,3.81,1.03,7.41,3.56
CGAACTAGGTCAGGGACAGTGAATCTCCGCACGC,7.43,7.24,1.27,0.491,0.781,0.326,-0.0952,0.867,-0.305,3.18,2.17,2.92,3.51,0.647,1.47,2.23,1.07,0.457,-0.0543
AGAACGAGGGCGATGAGTTGATAGCACGGGTGGC,0.888,0.217,-0.427,-0.338,-0.143,0.367,1.89,-0.627,-0.34,0.39,-0.239,-0.0988,0.302,1.06,0.298,-0.0851,-0.71,3.12,2.17
CAAACTAGGGCACCGGAAGGTCAAAGTCCGCATG,7.77,7.55,1.16,0.324,1.96,4.06,0.773,4.68,0.355,4.01,4.51,5.51,4.44,0.724,3.84,3.25,0.924,3.69,1.45
AGAATGAGGTTATACGTTGATCAGGGAAGAAAGT,2.33,2.33,1.31,1.24,1.05,1.18,0.411,1.69,0.556,1.44,0.786,1.49,0.994,1.71,2.12,2.2,0.901,1.39,1.5
CCTTAAGGGTCACTGACAGGTTATAGCATTTGGA,3.94,4.19,0.865,0.0136,3.85,4.69,0.0863,5.85,1.33,5.18,4.71,7.23,6.91,3.42,6.82,3.85,0.468,5,2.04
CGTCCAAGTTCAAGGTCAGTGAAAGAGACTCGAA,0.857,1.87,0.331,-0.271,4.01,4.56,3.81,3.81,2.09,4.49,4.11,4.76,5.33,4.51,3.82,3.56,2.47,3.88,4.98
AGCTCTAGGTAACAAGTTCAGTGAAAGAGAGGAC,3.82,2.13,0.734,0.272,0.839,1.63,1.98,0.544,0.529,1.64,1.92,1.12,1.23,0.916,0.551,1.49,0.681,1.94,2.64
TCTTGTAGTTCAAGCAGGTTAAGAAAGCCTGAGT,1.37,0.625,-0.45,-0.0561,0.815,2.26,1.78,1.59,0.00762,2.3,1.48,1.44,1.65,2.37,1.47,1.63,-0.0988,3.32,2.02
TAGCCTAGGTCATGCGGGCCAGTACAGTGTCGGC,1.55,2.81,0.187,-0.334,1.24,1.55,-0.513,2.47,-0.899,3.61,2.93,3.86,4.22,0.739,3.08,3.06,0.586,2.83,0.448
ATACCAACGTGATCGTGAGGTCGTTGATACTAAC,-0.625,0.0964,0.725,0.527,0.699,1.67,0.835,1.23,-0.137,0.259,0.904,0.317,0.269,0.532,0.915,2.36,1.73,1.8,2.32
CGAACTAGGTCAGTGACAGGACAGTGAATAGTAA,7.42,7.6,2.57,0.828,0.785,0.605,0.0765,1.03,0.459,3.11,2.76,3.47,3.9,0.653,1.34,1.98,0.499,0.664,0.295
TCTAGCAGGCCAAAGGGTCACTCAAGAGGTACGG,1.61,2.45,-0.396,-0.432,2.19,2.95,-0.0548,3.89,0.234,3.74,4.55,4.65,4.35,0.568,4.24,2.51,-0.172,3.12,1.2
TCTTGTAGTTCAACAGGAGGTTAAGAAAGATCGA,1.24,0.804,0.436,-0.0772,1.16,3,0.574,2.75,0.938,2.56,2.2,4.32,2.05,2.02,2.16,2.17,-0.466,2.57,1.11
ATCGAAAGGTCGAGGTGAGTACAGAGAAAGGGAA,0.64,2.65,1.01,0.9,1.64,3.27,0.251,3.11,1.29,4.14,2.93,4.39,4.17,0.83,3.89,3.1,0.817,4.25,1.13
